Laboratory results as given in PubChem BioAssay (NCI).
The panel holds about 83,000 compounds, 20% with a hit somewhere; the sample as a whole holds those more often.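 Assay: single dose, 48 h. Readout: percent growth (0 = no net growth; negative = cell death). Active: <10.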 Values without a mark were called inactive. Activity calls are given as the source filed them.

What was measured:
Assay in all cases: NCI-60 one-dose screen, 48 h (100 = growth as untreated, 0 = no growth, -100 = all killed)
Details in all cases: 10 µM unless noted
HCT-15 colon = tested on: HCT-15 colon
HT29 colon = tested on: HT29 colon
SNB-75 CNS = tested on: SNB-75 CNS
SNB-19 CNS = tested on: SNB-19 CNS
U251 CNS = tested on: U251 CNS
PC-3 prostate = tested on: PC-3 prostate
SK-MEL-5 melanoma = tested on: SK-MEL-5 melanoma
UACC-62 melanoma = tested on: UACC-62 melanoma
LOX IMVI melanoma = tested on: LOX IMVI melanoma
SK-MEL-28 melanoma = tested on: SK-MEL-28 melanoma
SK-MEL-2 melanoma = tested on: SK-MEL-2 melanoma
EKVX NSCLC = tested on: EKVX NSCLC
SN12C renal = tested on: SN12C renal
UO-31 renal = tested on: UO-31 renal
TK-10 renal = tested on: TK-10 renal
ACHN renal = tested on: ACHN renal
CAKI-1 renal = tested on: CAKI-1 renal
A498 renal = tested on: A498 renal
CCRF-CEM leukemia = tested on: CCRF-CEM leukemia
MOLT-4 leukemia = tested on: MOLT-4 leukemia

Compound | growth (HCT-15 colon) | growth (HT29 colon) | growth (SNB-75 CNS) | growth (SNB-19 CNS) | growth (U251 CNS) | growth (PC-3 prostate) | growth (SK-MEL-5 melanoma) | growth (UACC-62 melanoma) | growth (LOX IMVI melanoma) | growth (SK-MEL-28 melanoma) | growth (SK-MEL-2 melanoma) | growth (EKVX NSCLC) | growth (SN12C renal) | growth (UO-31 renal) | growth (TK-10 renal) | growth (ACHN renal) | growth (CAKI-1 renal) | growth (A498 renal) | growth (CCRF-CEM leukemia) | growth (MOLT-4 leukemia)
CSC1=N/C(=C\c2cccc(OCc3ccc(Cl)cc3)c2)C(=O)N1 | 81.4% | 76.7% | 82.5% | 90.4% | 84.5% | 76% | 77.7% | 70.4% | 84.2% | 100% | 87.9% | 75.5% | 80.9% | 67.2% | 78.9% | 87.1% | 80.6% | 62.1% | 98.3% | 90.5%
NS(=O)(=O)c1ccc(CCn2c(SCC(=O)N/N=C/c3cc4ccccc4[nH]3)nc3ccccc3c2=O)cc1 | 91.4% | 39.2% | 80% | 58.6% | 30.6% | 40.2% | 31.9% | 53.3% | 49.1% | 88.3% | 25.7% | 85.3% | 73.4% | 67% | 102% | 93.9% | 82.5% | 102% | 35% | 23.1%
CS(=O)(=O)c1ccc(C(=O)N/N=C/c2ccccc2Cl)cc1 | 102% | 104% | 84.9% | 95.1% | 90.3% | 99% | 111% | 98.5% | 99.9% | 103% | 104% | 97% | 98.3% | 84.3% | 110% | 108% | 97.8% | 91.3% | 108% | 67.7%
COc1cnc2c(c1)C(=O)c1c-2n(CCCN2CCNCC2)c(=O)c2cc(Cl)ccc12 | -89.4% (active) | -80.4% (active) | 39.7% | 30.4% | -98.4% (active) | -84% (active) | 45.2% | -45% (active) | -84.6% (active) | -88.2% (active) | 43.9% | 29% | 16.5% | -59% (active) | 47.5% | -100% (active) | 33.1% | 13.6% | -69.4% (active) | -54.2% (active)
O=[N+]([O-])c1ccc(N=Nc2c(NNc3ccc([N+](=O)[O-])cn3)cc(S(=O)(=O)O)c3ccccc23)nc1 | 68.7% | 40.8% | 91.9% | 95.6% | 68.7% | 67.7% | 92% | 86.4% | 57.9% | 104% | 108% | 91.1% | 81.5% | 52.1% | 88.4% | 57.4% | 64.1% | 77.2% | 65.1% | 70.9%
CN1CCC2(CC1)N=C(SCC(=O)Nc1cnc3ccccc3c1)C(c1ccc(Br)cc1)=N2 | 12% | -67.1% (active) | 25.4% | 40.7% | -24.7% (active) | 21.3% | -96.2% (active) | -78.9% (active) | -78.5% (active) | -70.1% (active) | -31.2% (active) | 37.9% | 31.1% | -12.5% (active) | 30.1% | 5.39% (active) | 8.73% (active) | 44.6% | 4.53% (active) | 1.51% (active)
CC[C@]1(O)C[C@H]2CN(CCc3c([nH]c4ccccc34)C(C(=O)OC)(c3cc4c(cc3OC)N(C)[C@H]3[C@@](O)(C(=O)OC)[C@H](OC(C)=O)[C@]5(CC)[C@@H]6C[C@@H]6CN6CC[C@]43[C@@H]65)C2)C1 (stereo not given in full) | 19.5% | 7.29% (active) | -14.6% (active) | 24% | 13.7% | 18.9% | -80.1% (active) | 14.5% | 5.88% (active) | 53.7% | 45.5% | 35.2% | 22.2% | 9.66% (active) | 52.7% | 5.92% (active) | -13.2% (active) | 16.6% | 4.35% (active) | 3.74% (active)
COc1ccc(/C=C/C(=O)CCC(=O)O)cc1OC | 115% | 101% | 90.5% | 111% | 107% | 111% | 109% | 110% | 99.7% | 112% | 97.5% | 109% | 101% | 83.3% | 104% | 108% | 95.5% | 121% | 95.6% | 102%
COc1ccc(-c2nc3ccccc3n3cccc23)cc1 | 142% | 107% | 107% | 140% | 100% | 78.6% | 99% | 88.3% | 90% | 111% | 111% | 97.2% | 95.1% | 45.7% | 138% | 105% | 85.5% | 99.4% | 89.9% | 101%
Cc1cccc(N=NC(=S)NNc2cccc(C)c2)c1 | 108% | 97.9% | 88.7% | 106% | 114% | 102% | 108% | 101% | 105% | 125% | 111% | 98.3% | 102% | 81.6% | 136% | 92.1% | 94.5% | 87.3% | 86.6% | 98.4%
CCNC(=O)c1ccc2c(c1)nc(-c1ccc(Cl)cc1)n2-c1cc(C(C)(C)C)[nH]n1 | 45.2% | 26% | 34.2% | 60.5% | 46.5% | 44% | 11.5% | 38.6% | 33.1% | 41.6% | 46.6% | 42.8% | 76.4% | 37.5% | 89.7% | 52% | 18.5% | 57.9% | 34.3% | 20.9%
COc1ccc2nc3ccccc3c(NCc3ccc(C)cc3)c2c1 | 11.4% | 1.23% (active) | 46.6% | 29.2% | 15.3% | 11.4% | 34.4% | 55.7% | -6.01% (active) | 66.4% | 70% | 35.2% | 23.6% | 13.4% | 47% | 16.3% | 26.2% | -1.58% (active) | 7.09% (active) | 0.305% (active)
CN1C(=O)N(C)C2C1NN=c1s/c(=C\c3ccsc3)c(=O)n12 (stereo not given) | 24.7% | 9.4% (active) | -7.65% (active) | 39.6% | 30.6% | 38.5% | 41.6% | 28.3% | 37.7% | 67.8% | 56.4% | 65.8% | 58.8% | 56% | 76.8% | 47% | 35.7% | 7.47% (active) | 28.8% | 49.7%
CC(C)[C@@H]1C=C2CC[C@H]3[C@](C)(CN)CCC[C@]3(C)[C@H]2CC1 | 44.5% | -34.1% (active) | 64.8% | 104% | 14% | 69.6% | 69.3% | 86.3% | 43.6% | -82.1% (active) | 81.7% | 65.6% | 93% | 68.3% | 90.8% | 80.5% | 78.7% | 66.6% | 71% | 49.4%
CC(C)CCSc1nc(Nc2ccccc2)c(C#N)c(-c2ccc(F)cc2)n1 | 71.7% | 49.9% | 42.1% | 53% | 14% | 59.1% | 96.6% | 82.4% | 60.4% | 87.3% | 90.6% | 65.1% | 38.9% | 30% | 20.6% | 13.4% | 55.5% | 40% | 49.3% | 51.5%
